Screening results from PubChem.
Dicer inh = inhibitors of Dicer pre-microRNA processing, primary screen, biochemical, cat-ELCCA, chemiluminescence; Endoribonuclease Dicer (Homo sapiens), Q9UPY3; cat-ELCCA pre-miR-21 Dicer processing; active compounds read high; z-score at 25 µM; 47,000 tested, 6% active; AID 1347074, 2019; in the data active = z-score above about 3, passing the limit was not always enough;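 also: higher signal means more uncleaved substrate so more Dicer inhibition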
A number is an active result; 0 = inactive. Many of the other results were omitted from the sample, so hits are more common in it than they were.

SMILES	Dicer inh
O=C(O)CSCC(=O)N1CCN(c2ncccn2)CC1	0
N#Cc1cccc(CS(=O)(=O)c2ccccn2)c1	0
CCCCCOC(=O)C1=C(C)NC2=C(C(=O)CCC2)C1c1ccc(OC)c(Br)c1 (configuration not stated)	0
O=C(Nc1ccccc1)c1sc2ccccc2c1Cl	0
Clc1ccc2sc(Sc3ccccc3)nc2c1	0
COC(=O)c1c(C)[nH]c(C)c1/C=C(\C#N)C(=O)c1cccs1	0
CCOC(=O)c1cc(C)n(Cc2cccc(C(F)(F)F)c2)n1	0
O=C(Cn1c(-c2cncs2)nc2ccccc21)Nc1ccccc1Cl	0
O=c1oc(-c2cccc(Cl)c2)nc2ccccc12	0
Cc1ccc(OCC(O)CN2C(=O)NC(C)(C)C2=O)cc1C (configuration not stated)	0
Cc1oc(S(=O)(=O)N2CCCCC2)cc1C(=O)Nc1ccc2c(c1)OCO2	0
COC(=O)C1=C(C)N2C(=O)CSC2=NC1c1ccc2c(c1)OCO2 (configuration not stated)	0
COc1ccc(OC)c(NC(=O)CSc2ncnc3nc[nH]c23)c1	0
CN(C)/C=C/C(=O)c1ccccc1C(=O)c1ccccc1	0
Cc1cccc(C)c1OCCn1cncn1	3.27
CCOc1ccc(NC2OC(=O)c3ccccc32)cc1 (configuration not stated)	0
Cc1ccc2c(c1)C(=O)OC(C(=O)Nc1cc(C)on1)C2 (configuration not stated)	0
CCCc1n(CC(O)COc2cccc(OC)c2)c2ccccc2[n+]1C (configuration not stated)	0
Cc1ccc(/C=N/Nc2ncnc3sc(-c4ccccc4)cc23)o1	3.83
CCCSc1nnc2c(n1)OC=Nc1ccc(Br)cc1-2	0
O=S(=O)(c1cccc(C(F)(F)F)c1)n1nc(C(F)(F)F)c2cnccc21	0
CNS(=O)(=O)c1c(I)ccc2ccccc12	0
O=C(COC(=O)c1ccc(F)c(Cl)c1)c1ccc(Cl)cc1	0
CCOc1ccc(S(=O)(=O)N2CN3CCN(C3)C2)cc1	3.2
Cc1cc(O)cc2c1C(=O)CC(C)(C)O2	0
SMILES	Dicer inh
COC(=O)c1sccc1Oc1ccc(C(F)(F)F)cc1NC(=O)c1cnn(-c2ccc([N+](=O)[O-])cc2)c1C(F)(F)F	4
Clc1cccc(-n2ncnc2-c2cccc(Br)c2)c1	0
S=C(NCCc1ccccn1)c1ccccc1	0
Cc1cccc(NC(c2ccc(O)cc2)c2ccc3ccc(C)nc3c2O)n1 (configuration not stated)	0
CC12CC3CC(C)(C1)CC(C(=O)O)(C3)C2	0
Nc1ccccc1N1C(=O)c2cccc3c(Cl)ccc(c23)C1=O	0
O=C(C1=C(O)C(=O)N(CCN2CCOCC2)C1c1ccncc1)c1cccs1 (configuration not stated)	0
COc1ccc(NC(C)=O)c([N+](=O)[O-])c1	0
COCCN1CNc2c(c(=O)n(C)c(=O)n2C)C1	3.46
Cc1ccccc1-c1nc2sc3c(c2c(=O)o1)CCC3	0
COC(=O)C1=C(C)NC2=C(C(=O)c3ccccc32)C1c1ccc(-c2ccc(Cl)cc2)o1 (configuration not stated)	3.6
COc1ccc(C(CC(=O)c2ccc(C)cc2)SCc2c(F)cccc2Cl)cc1 (configuration not stated)	0
COc1ccc2cc(C(=O)/C=C/N(C)C)ccc2c1	0
COCc1nc(-c2ccccn2)[nH]c(=O)c1C	0
COc1ccccc1C1C(C(=O)OC(C)C)=C(C)NC2=C1C(=O)CC(c1ccccc1)C2 (configuration not stated)	0
COc1ccc(OC)c(NC(=O)CCC(=O)O)c1	4.95
COc1ccc(OCCSc2nc3ccccc3n2CC(=O)O)cc1	0
COc1ccc(-c2nnc(N3CCOCC3)c3ccccc23)cc1	0
COc1cccc(CN2CCN(Cc3cc(Br)ccc3O)CC2)c1OC	3.76
COCc1cc(=O)[nH]c(/N=C(\N)Nc2ccc(Oc3ccc(Cl)cc3)cc2)n1	0
Cc1[nH]nc(Nc2ccc(C(=O)O)cc2)c1[N+](=O)[O-]	0
COc1ccc(Nc2nc(NC(=O)Nc3ccc(Cl)cc3)n[nH]2)cc1	10
COc1ccc(C2C(C(=O)c3ccco3)=C(O)C(=O)N2c2nnc(C)s2)cc1OC (configuration not stated)	0
Cc1c(-c2nnnn2-c2ccccc2)cnc2ccccc12	0
O=c1[nH]c2ccsc2c(=O)n1CCO	3.2
SMILES	Dicer inh
CCC(c1ccccc1)c1nnc(N)s1 (configuration not stated)	4.2
CC1=CC(C)(C)N(C(=O)Nc2ccccc2)c2ccccc21	3.47
Cc1nc(N2C(=O)c3oc4ccccc4c(=O)c3C2c2ccccc2)sc1C (configuration not stated)	0
Cc1ccc(C(=O)/C=C/Sc2nc3ccc(C)cc3[nH]2)cc1	0
COC(=O)C(C)Oc1ccc2c(=O)c(Oc3ccccc3Cl)coc2c1 (configuration not stated)	0
CC1CN(c2ncc(C(=O)OCC3CC3)c(C(F)(F)F)n2)CC(C)O1 (configuration not stated)	0
O=C1NC(=O)c2cc(NS(=O)(=O)c3ccc(F)cc3)ccc21	0
O=C(Nc1ccc(F)cc1)Nc1nc(-c2ccc(F)c(F)c2)cs1	3
O=C(CSc1nnc2sc3ccccc3n12)Nc1nc2c(s1)CCCC2	0
CS(=O)(=O)Oc1c(-c2ccccc2)oc2ccccc2c1=O	0
CCOC(=O)c1c[nH]c2ccc(C(F)(F)F)cc2c1=O	0
CCCCOc1ccc(C2c3c(oc4ccccc4c3=O)C(=O)N2c2nncs2)cc1 (configuration not stated)	0
CCOC(=O)c1ccc(Oc2sccc2[N+](=O)[O-])cc1	3.4
Cc1ccc(-c2cc(C(F)(F)F)n3nc(C)c(C#N)c3n2)cc1	0
Cc1ccc2c(=O)c(C(=O)c3ccccc3Cl)coc2c1	3.8
O=C(Nc1ccccc1F)C1CC(=O)N(c2ccccc2)C1 (configuration not stated)	0
COc1cc(Cl)cc(C2NC(=O)c3c(sc4c3CCN(C)C4)N2)c1O (configuration not stated)	0
COc1ccc(Nc2nc(-c3cccnc3)nc3ccccc23)cc1	0
Cc1ccc(C(=O)OC[C@H]2O[C@H](c3nnc4ncccn34)C[C@@H]2OC(=O)c2ccc(C)cc2)cc1	0
CC(C)(C)C(=O)Nc1sc2c(c1C(N)=O)CCC(C(C)(C)C)C2 (configuration not stated)	0
CC(C)c1ccc(N=Cc2ccccc2O)c(Br)c1	0
Clc1ccc(CSc2ncc(-c3ccc(Cl)cc3)[nH]2)cc1	0
